# Measurements as given in PubChem BioAssay (EPA / NIEHS).
# Records with an inconclusive call do not appear. The source made the active and inactive calls. How the source made its calls, unless noted: active means hit-call score of the fitted dose curve at least 0.9, where 1 is the maximum; inconclusive means response in the unintended direction; inactive means score below 0.9.
# Tests used:
# [1] = target: rat CYP2A2, Cyp2a2 (gene 24895) (UniProt P15149); assay: NVS_ADME_rCYP2A2: NovaScreen (NVS) CYP450-related Enzyme Activity (ADME) Assay for rat CYP2A2 (AID 2283116)
# Sequence of rat CYP2A2, Cyp2a2 (gene 24895) (P15149 whole entry, looked up): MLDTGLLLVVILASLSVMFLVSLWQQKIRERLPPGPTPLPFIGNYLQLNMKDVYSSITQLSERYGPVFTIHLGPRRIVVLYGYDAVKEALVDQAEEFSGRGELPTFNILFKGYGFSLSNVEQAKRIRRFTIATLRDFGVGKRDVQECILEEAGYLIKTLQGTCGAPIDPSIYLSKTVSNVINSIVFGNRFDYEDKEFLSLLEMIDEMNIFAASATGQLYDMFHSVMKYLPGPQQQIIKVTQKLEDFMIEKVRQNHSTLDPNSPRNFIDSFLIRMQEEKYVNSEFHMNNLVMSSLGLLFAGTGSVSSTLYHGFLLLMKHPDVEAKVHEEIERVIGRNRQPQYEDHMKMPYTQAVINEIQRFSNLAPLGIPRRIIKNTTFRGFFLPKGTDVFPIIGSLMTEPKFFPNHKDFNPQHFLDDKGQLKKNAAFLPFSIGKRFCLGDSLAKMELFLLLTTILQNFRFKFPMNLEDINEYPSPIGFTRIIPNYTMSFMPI
# Procedure, shortened: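 Compounds first tested in duplicate at 10 uM, then in singleton concentration series up to 20 uM when over threshold. Activity of the recombinant enzyme read by fluorescence at 0.2 h, normalised to acetonitrile vehicle.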
# rat CYP2B1, gene 24300 = assay: NVS_ADME_rCYP2B1: NovaScreen (NVS) CYP450-related Enzyme Activity (ADME) Assay for rat CYP2B1 (AID 2283117)
# Procedure, shortened: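 Cell-free fluorescence enzyme assay, recombinant rat CYP2B1, 0.75 h after dosing. Single-concentration duplicates at 10 uM preceded concentration series (max 20 uM) for actives; acetonitrile as negative-control baseline.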
# [2] = target: rat CYP2A1, Cyp2a1 (gene 24894) (UniProt P11711); assay: NVS_ADME_rCYP2A1: NovaScreen (NVS) CYP450-related Enzyme Activity (ADME) Assay for rat CYP2A1 (AID 2283114; active means hit-call score of the fitted dose curve at least 0.9, where 1 is the maximum; inactive means score below 0.9)
# Sequence of rat CYP2A1, Cyp2a1 (gene 24894) (P11711 whole entry, looked up): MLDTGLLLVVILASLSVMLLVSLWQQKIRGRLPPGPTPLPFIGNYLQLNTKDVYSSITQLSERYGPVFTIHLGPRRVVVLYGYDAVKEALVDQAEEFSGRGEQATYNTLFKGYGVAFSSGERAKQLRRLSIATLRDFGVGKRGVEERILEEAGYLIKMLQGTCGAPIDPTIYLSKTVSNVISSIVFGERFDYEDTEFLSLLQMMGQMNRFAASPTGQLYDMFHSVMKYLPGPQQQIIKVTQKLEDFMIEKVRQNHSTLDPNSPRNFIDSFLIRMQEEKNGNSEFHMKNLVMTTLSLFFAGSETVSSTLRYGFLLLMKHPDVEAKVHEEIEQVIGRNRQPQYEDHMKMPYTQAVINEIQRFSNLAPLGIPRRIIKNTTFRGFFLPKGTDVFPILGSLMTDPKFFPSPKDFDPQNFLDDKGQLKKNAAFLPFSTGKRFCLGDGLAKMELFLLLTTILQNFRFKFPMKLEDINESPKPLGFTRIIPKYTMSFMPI
# Procedure, shortened: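 Cell-free fluorescence enzyme-activity read on recombinant rat CYP2A1, taken 0.75 h post-dosing. Compounds were screened in duplicate at 10 uM, then hits tested in concentration series (max 20 uM); inhibition scored relative to acetonitrile baseline.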
# [3] = target: rat CYP2C11, Cyp2c11 (gene 29277) (UniProt P08683); assay: NVS_ADME_rCYP2C11: NovaScreen (NVS) CYP450-related Enzyme Activity (ADME) Assay for rat CYP2C11 (AID 2283118)
# Sequence of rat CYP2C11, Cyp2c11 (gene 29277) (P08683 whole entry, looked up): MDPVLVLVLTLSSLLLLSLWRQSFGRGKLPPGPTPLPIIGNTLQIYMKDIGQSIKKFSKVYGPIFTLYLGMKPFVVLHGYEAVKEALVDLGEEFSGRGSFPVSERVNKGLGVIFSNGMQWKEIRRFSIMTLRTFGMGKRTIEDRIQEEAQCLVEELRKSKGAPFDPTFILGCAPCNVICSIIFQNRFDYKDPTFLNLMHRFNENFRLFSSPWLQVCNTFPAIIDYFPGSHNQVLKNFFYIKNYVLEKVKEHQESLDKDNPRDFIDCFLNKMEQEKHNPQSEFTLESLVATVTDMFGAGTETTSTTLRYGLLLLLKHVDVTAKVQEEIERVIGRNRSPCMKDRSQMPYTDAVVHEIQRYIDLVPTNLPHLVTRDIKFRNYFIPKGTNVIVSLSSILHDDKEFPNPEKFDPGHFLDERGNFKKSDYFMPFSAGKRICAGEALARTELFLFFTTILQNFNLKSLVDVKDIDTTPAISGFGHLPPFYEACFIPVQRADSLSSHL
# Procedure, shortened: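 Screened first at 10 uM in duplicate, hits followed by concentration-response. Recombinant rat enzyme activity monitored by fluorescence 0.33 h post-dosing, normalised to acetonitrile negative control.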
# [4] = target: rat CYP2C12, Cyp2c12 (gene 25011) (UniProt P11510); assay: NVS_ADME_rCYP2C12: NovaScreen (NVS) CYP450-related Enzyme Activity (ADME) Assay for rat CYP2C12 (AID 2283119)
# Sequence of rat CYP2C12, Cyp2c12 (gene 25011) (P11510 whole entry, looked up): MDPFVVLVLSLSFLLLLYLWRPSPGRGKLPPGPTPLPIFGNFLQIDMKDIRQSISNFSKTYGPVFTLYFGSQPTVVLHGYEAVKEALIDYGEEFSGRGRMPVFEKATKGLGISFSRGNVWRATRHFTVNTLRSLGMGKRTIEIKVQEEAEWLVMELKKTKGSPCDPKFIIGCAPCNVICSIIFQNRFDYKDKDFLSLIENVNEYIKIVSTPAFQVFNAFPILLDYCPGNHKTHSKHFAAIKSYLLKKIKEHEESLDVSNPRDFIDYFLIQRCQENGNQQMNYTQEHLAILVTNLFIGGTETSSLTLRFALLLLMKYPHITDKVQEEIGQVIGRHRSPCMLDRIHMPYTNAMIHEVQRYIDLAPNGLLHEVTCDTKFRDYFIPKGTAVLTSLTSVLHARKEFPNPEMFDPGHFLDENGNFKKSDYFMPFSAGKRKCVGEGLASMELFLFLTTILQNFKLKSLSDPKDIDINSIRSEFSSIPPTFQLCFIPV
# Procedure, shortened: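 Fluorescent-substrate turnover by recombinant rat CYP2C12, measured at 0.5 h, normalized to acetonitrile vehicle. Chemicals screened first at a single 10 uM concentration in duplicate, with concentration series for actives.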
# [5] = target: rat CYP2C13, Cyp2c13 (gene 171521) (UniProt P20814); assay: NVS_ADME_rCYP2C13: NovaScreen (NVS) CYP450-related Enzyme Activity (ADME) Assay for rat CYP2C13 (AID 2283121)
# Sequence of rat CYP2C13, Cyp2c13 (gene 171521) (P20814 whole entry, looked up): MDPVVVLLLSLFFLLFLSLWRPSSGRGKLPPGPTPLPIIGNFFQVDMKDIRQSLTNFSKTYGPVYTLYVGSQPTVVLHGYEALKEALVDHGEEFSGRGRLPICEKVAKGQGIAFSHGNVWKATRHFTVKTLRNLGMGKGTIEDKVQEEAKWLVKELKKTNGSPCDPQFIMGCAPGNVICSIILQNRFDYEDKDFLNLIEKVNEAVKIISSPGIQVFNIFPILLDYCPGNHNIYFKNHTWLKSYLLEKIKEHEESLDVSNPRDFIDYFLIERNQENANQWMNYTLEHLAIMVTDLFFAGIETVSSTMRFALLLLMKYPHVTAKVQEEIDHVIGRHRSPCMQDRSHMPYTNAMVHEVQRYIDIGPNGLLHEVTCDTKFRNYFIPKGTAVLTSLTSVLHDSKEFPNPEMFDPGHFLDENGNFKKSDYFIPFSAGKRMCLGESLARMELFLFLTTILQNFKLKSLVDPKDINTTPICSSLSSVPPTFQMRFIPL
# Procedure, shortened: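 Inhibition is read as decreased fluorescent product formation, referenced to acetonitrile vehicle. Cell-free recombinant rat Cyp2c13 reaction ran 0.75 hour; compounds first at 10 uM in duplicate, then concentration series for actives.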
# [6] = target: human Acetylcholinesterase (AChE), ACHE (gene 43) (UniProt P22303); assay: NVS_ENZ_hAChE: NovaScreen (NVS) Enzymatic Assay for human Acetylcholinesterase (AChE) (AID 2283129)
# Sequence of human Acetylcholinesterase (AChE), ACHE (gene 43) (P22303 whole entry, looked up): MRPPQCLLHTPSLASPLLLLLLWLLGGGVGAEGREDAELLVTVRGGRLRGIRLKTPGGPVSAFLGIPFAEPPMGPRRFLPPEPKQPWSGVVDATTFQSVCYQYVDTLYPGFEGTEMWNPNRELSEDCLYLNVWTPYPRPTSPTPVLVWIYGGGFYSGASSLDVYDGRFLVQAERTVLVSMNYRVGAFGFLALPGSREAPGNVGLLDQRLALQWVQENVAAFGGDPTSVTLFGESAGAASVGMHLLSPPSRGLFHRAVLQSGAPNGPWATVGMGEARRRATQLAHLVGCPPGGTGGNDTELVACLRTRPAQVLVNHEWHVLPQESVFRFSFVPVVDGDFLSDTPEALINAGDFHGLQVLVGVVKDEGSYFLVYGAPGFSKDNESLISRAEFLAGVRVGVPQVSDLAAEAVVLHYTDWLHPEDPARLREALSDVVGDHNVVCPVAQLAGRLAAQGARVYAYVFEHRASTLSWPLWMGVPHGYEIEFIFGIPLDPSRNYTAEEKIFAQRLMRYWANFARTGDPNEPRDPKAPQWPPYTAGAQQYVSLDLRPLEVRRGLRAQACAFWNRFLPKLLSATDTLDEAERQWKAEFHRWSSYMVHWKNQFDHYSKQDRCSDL
# Procedure, shortened: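 Actives from a duplicate single-point screen (25 uM) were followed up in concentration series. Enzyme activity read by absorbance (colorimetric) 0.33 hour after dosing, cell-free, normalized to DMSO, with loss of signal scored.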
structure (smiles),measurement,setting,value
CC(C)C1CCC(Cc2ccc(Cl)cc2)C1(O)Cn1cncn1 (stereo unspecified),AC50,[1],106 nM (active)
same,AC50,"rat CYP2B1, gene 24300",2040 nM (active)
CC1(C)CCC(Cc2ccc(Cl)cc2)C1(O)Cn1cncn1 (stereo unspecified),AC50,[2],2500 nM (active)
same,AC50,[1],40.4 nM (active)
same,AC50,"rat CYP2B1, gene 24300",385 nM (active)
same,AC50,[3],121 nM (active)
same,AC50,[4],5150 nM (active)
same,AC50,[5],1170 nM (active)
BrCCBr,outcome,[1],inactive
CC(C)(C)c1cc(O)ccc1O,outcome,[6],inactive
Oc1cccc2cccnc12,outcome,[6],inactive
